NOMO-1 viab – STK33 inhibitor candidate reducing NOMO-1 cell viability; NOMO-1 AML viability, CellTiter-Glo luminescence, 72 h; inhibition, % (concentration not given with the values); actives 7.5% (n = 37,000); in the data active = inhibition above about 80%; inconclusive = no clear call, values can overlap the other calls
YB-1 expr inh – YB-1 expression inhibition; actives 0.37% (n = 30,000); U2OS, qRT-PCR YB-1 vs CDIP delta delta Cp, 16 h; hits give high values; zero = DMSO, each unit about twofold; delta delta Cp (YB-1 minus CDIP) (concentration not given with the values);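 active = delta delta Cp rounded down to an integer at or above 3, about 3 SD of DMSO wells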;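 also: higher means less YB-1 transcript or more CDIP transcript relative to DMSO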
U2OS ROS induce – cancer cell ROS induction. U2OS ROS induction, H2DCF-DA fluorescence. ROS induction (% of piperlongumine), % at 10 µM. actives 2% (n = 46,000). AID 624156; in the data active = ROS induction above about 79%, passing the limit was not always enough; inconclusive = no clear call, values can overlap the other calls;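 also: 0% = DMSO vehicle median and 100% = reference compound median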
PD-1 reverse act – activators reversing PD-1 mediated T-cell inhibition; 29,000 tested, under 10 active; primary human CD4 T cells, PD-L1 beads, CellTiter-Glo 96 h; activation, % (concentration not given with the values); call rule not given here;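 also: 0% = median vehicle wells and 100% = positive control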
An asterisk follows results filed as active; u = inconclusive; x = no result given. Many of the other results were omitted from the sample, so hits are more common in it than they were.

SMILES	NOMO-1 viab	YB-1 expr inh	U2OS ROS induce	PD-1 reverse act
CCOC(=O)c1nnn2c1nc(SCC(N)=O)c1ccccc12	-7	-0.1	17	-1
C[C@H]1CN([C@@H](C)CO)C(=O)c2cc(NC(=O)C3CCCCC3)ccc2O[C@H]1CN(C)Cc1ccc(C(=O)Nc2ccccc2N)cc1	110*	0.11	2	-4
C[C@@H]1CN([C@@H](C)CO)C(=O)Cc2cc(NS(=O)(=O)c3ccc(Cl)cc3)ccc2O[C@@H]1CN(C)Cc1ccccc1	u	-0.15	13	-2
COc1ccc(NC(=O)Nc2ccc3c(c2)C(=O)N([C@H](C)CO)C[C@@H](C)[C@H](CN(C)Cc2ccc(-c4ccccc4)cc2)O3)cc1	119*	-0.097	-9	-3
Cc1cc(C)c2c(n1)sc1c(Sc3nnc(-c4ccncc4)o3)ncnc12	15	0.15	0	-1
CC(C)n1c(SCC(=O)Nc2ccccc2Cl)nc2cc(Cl)ccc21	x	x	-6	x
O=c1[nH]cnc2c1sc1nc(N3CCOCC3)c3c(c12)CCCC3	x	x	45	x
C[C@@H]1CCCCO[C@H](CN(C)CC2CCCCC2)[C@@H](C)CN([C@H](C)CO)C(=O)c2cc(NC(=O)Nc3cccc4ccccc34)ccc2O1	128*	0.52	11	-9
C[C@@H]1CN([C@@H](C)CO)C(=O)Cc2cc(NC(=O)Nc3ccc(C(F)(F)F)cc3)ccc2O[C@@H]1CN(C)C(=O)Nc1ccccc1	112*	-0.13	7	-2
C[C@@H]1O[C@@H](O[C@H]2[C@H](O[C@H]3CC[C@@]4(C)C(CC[C@]5(C)C4C=C[C@]46OC[C@@]7(CCC(C)(C)C[C@H]74)[C@@H](O)C[C@]65C)[C@]3(C)CO)O[C@H](CO)[C@@H](O)[C@@H]2O[C@@H]2O[C@H](CO)[C@@H](O[C@@H]3O[C@@H](C)[C@H](O)[C@@H](O)[C@H]3O)[C@H](O)[C@H]2O)[C@H](O)[C@H](O)[C@H]1O (some centres not stated)	x	3.4*	-42	x
Cc1c(Cl)cccc1NC(=O)CSc1nnc(-c2ccc(Cl)c(Cl)c2)n1C	33	x	x	x
C[C@@H]1CN([C@@H](C)CO)C(=O)c2cccc(NS(C)(=O)=O)c2O[C@@H]1CN(C)Cc1ccc(C(=O)Nc2ccccc2N)cc1	123*	-0.047	-2	-1
C[C@@H]1CN([C@H](C)CO)C(=O)c2cc(NC(=O)Nc3ccc(F)cc3)ccc2O[C@@H]1CN(C)Cc1ccc(C(=O)Nc2ccccc2N)cc1	107*	0.28	11	-3
CC(=O)OC/C(=C\COc1cc(=O)oc2cccc(C)c12)CCC=C(C)C	x	-0.56	110*	x
COc1ccc(Cl)cc1N1CCN(CCCNC(=S)Nc2ccc(Cl)cc2C)CC1	36	x	x	x
O=C(/C=C/c1ccccc1)Nc1nnc(CSCc2ccccc2F)s1	x	x	1	x
C[C@H]1CN([C@@H](C)CO)C(=O)c2cc(NC(=O)Nc3cccc4ccccc34)ccc2O[C@H]1CN(C)Cc1ccc2c(c1)OCO2	97*	0.32	6	0
C[C@H]1CN([C@@H](C)CO)C(=O)Cc2cc(N(C)C)ccc2O[C@H]1CN(C)Cc1ccccc1	5	-0.13	10	0
Cc1ccccc1OCCCC(=O)Nc1cccc(C(F)(F)F)c1	x	x	3	x
COc1ccc(NC(=O)Nc2ccc3c(c2)C(=O)N([C@@H](C)CO)C[C@H](C)[C@@H](CN(C)Cc2ccc(-c4ccccc4)cc2)O3)cc1	82*	-0.25	68	-5
S=C(NCc1csc2ccccc12)NCC1CC1	4	0.32	8	-1
COC(=O)C(CC#Cc1ccc2c(c1)[C@]1(C(=O)N2)[C@H](c2ccccc2OCCO)N2[C@H](c3ccccc3)[C@H](c3ccccc3)OC(=O)[C@H]2[C@@H]1C(=O)NC[C@H](O)c1ccccc1)C(=O)OC	x	-0.0048	205*	x
O=C(CC1(O)C(=O)N(CCc2ccccc2)c2ccc(Br)cc21)c1ccncc1 (configuration not stated)	114*	x	x	x
COCCOC(=O)N1C(=O)[C@@]2(c3cc(C#CCC(C(=O)OC)C(=O)OC)ccc31)[C@H](c1ccccc1OCCO)N1[C@H](c3ccccc3)[C@H](c3ccccc3)OC(=O)[C@H]1[C@@H]2C(=O)NC[C@H](O)c1ccccc1	x	-0.27	320*	x
Cn1cnnc1S/C=C/C(=O)c1ccc(Cl)cc1	116*	0.78	32	-4
CCn1c(SCC(=O)Nc2ccc(I)cc2C)nnc1-c1ccccc1	-7	x	x	0
CC(C)NC(=O)Nc1cccc2c1O[C@@H](CN(C)Cc1ccc(Cl)c(Cl)c1)[C@H](C)CN([C@H](C)CO)C2=O	63	0.39	29	-2
Cc1cccc(CN2C(=O)/C(=C\c3ccc(C(=O)N4CCCC4)cc3)Oc3ccccc32)c1	x	x	14	x
C[C@@H]1CN([C@@H](C)CO)C(=O)c2cc(NC(=O)Nc3ccccc3)ccc2O[C@@H]1CN(C)Cc1ccc(C(F)(F)F)cc1	97*	0.38	17	-1
Cc1ccc([N+](=O)[O-])cc1NC(=O)Cn1cnc2ccccc2c1=O	-8	x	x	x

Screening results (PubChem BioAssay)
